{"source": "PubChem BioAssay", "data": [{"molecular_target": "Neurogenic locus notch homolog protein 3 (Homo sapiens) (UniProt Q9UM47)", "sequence (Q9UM47 whole entry, looked up)": "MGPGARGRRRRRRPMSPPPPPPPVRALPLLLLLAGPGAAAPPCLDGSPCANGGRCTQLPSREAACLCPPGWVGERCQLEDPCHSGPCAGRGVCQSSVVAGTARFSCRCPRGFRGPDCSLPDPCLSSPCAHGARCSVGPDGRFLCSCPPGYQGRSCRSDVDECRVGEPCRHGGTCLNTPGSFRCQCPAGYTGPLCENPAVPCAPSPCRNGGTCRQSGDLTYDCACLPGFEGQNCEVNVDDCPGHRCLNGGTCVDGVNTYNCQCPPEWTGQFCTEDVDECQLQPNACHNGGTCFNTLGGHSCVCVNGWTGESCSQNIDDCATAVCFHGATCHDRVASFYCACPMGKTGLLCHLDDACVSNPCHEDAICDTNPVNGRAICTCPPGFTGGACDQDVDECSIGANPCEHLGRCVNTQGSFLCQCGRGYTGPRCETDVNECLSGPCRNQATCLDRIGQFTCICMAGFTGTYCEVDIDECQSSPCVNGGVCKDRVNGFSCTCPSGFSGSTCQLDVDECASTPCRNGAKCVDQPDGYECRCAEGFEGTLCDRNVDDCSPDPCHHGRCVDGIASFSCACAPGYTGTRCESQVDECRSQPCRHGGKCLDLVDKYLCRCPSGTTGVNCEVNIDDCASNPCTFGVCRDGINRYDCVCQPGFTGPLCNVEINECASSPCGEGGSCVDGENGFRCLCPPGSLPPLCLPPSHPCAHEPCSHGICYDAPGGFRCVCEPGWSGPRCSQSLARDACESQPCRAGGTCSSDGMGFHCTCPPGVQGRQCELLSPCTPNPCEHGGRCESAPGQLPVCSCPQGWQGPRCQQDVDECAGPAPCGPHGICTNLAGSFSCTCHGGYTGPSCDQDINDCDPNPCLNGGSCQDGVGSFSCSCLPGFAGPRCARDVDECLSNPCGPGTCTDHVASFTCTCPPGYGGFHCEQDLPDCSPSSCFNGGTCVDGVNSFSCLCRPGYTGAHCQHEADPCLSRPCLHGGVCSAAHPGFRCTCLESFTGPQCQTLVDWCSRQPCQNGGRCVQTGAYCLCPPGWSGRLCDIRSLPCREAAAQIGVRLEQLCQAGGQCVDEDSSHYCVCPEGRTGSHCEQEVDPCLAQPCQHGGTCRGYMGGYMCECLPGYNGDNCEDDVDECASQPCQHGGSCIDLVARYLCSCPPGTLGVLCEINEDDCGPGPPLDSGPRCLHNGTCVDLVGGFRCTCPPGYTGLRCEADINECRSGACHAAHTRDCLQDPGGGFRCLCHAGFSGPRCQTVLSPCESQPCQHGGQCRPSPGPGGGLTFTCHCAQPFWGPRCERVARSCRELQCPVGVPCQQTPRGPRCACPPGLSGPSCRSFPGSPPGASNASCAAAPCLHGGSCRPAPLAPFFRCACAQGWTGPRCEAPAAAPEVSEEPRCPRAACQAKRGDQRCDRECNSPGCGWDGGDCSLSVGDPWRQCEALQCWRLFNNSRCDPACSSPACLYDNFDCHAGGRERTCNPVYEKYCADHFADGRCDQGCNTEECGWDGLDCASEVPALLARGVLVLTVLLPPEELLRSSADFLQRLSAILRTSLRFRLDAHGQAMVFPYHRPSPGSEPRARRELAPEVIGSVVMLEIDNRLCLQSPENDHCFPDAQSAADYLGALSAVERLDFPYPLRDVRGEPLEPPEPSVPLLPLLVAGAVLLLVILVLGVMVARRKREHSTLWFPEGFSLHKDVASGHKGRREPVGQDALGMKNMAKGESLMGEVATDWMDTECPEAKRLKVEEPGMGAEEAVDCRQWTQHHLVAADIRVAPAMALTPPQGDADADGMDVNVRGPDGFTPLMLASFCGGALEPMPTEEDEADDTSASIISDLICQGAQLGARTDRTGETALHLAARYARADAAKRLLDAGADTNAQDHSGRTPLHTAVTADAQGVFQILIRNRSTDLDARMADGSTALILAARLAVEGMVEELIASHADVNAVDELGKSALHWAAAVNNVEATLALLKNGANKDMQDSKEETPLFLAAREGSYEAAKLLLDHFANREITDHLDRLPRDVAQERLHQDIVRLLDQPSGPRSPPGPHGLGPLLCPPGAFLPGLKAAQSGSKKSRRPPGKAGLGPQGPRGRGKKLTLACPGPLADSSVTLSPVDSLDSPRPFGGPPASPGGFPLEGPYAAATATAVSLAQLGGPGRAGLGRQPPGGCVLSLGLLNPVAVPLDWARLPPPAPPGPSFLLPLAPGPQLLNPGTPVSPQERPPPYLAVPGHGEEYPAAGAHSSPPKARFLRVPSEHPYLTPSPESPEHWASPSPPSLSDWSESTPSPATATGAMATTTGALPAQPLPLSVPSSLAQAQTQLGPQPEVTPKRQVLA", "test": "small molecules binding NOTCH3 protein – biochemical, 635/667 nm fluorescence, primary screen (AID 1096)", "details": "small-molecule microarray, 635 nm fluorescence, higher = more signal", "values": [{"smiles": "COc1ccc(NC(=O)O[C@H]2[C@H](OC(=O)Nc3ccccc3)[C@H](OC(=O)Nc3ccccc3)[C@@H](OC)O[C@@H]2CO)cc1", "composite z-score": 0.989}, {"smiles": "COCCOC(=O)N1C(=O)[C@@]2(c3ccccc31)[C@H](C(=O)N1CCN(c3ncccn3)CC1)[C@H]1C(=O)O[C@H](c3ccccc3)[C@H](c3ccccc3)N1[C@@H]2c1ccc(O)cc1", "composite z-score": 0.679}, {"smiles": "CCCCO[C@H]1C[C@H]2C(I)=C[C@@H]1C(=O)[C@]21CO1", "composite z-score": 0.0532}, {"smiles": "COc1ccc(CN(C2=CC[C@@]3(C(N)=O)C(=O)C(Cl)=C(Cl)C(=O)[C@@]3(C#N)C2)S(=O)(=O)c2ccc(Br)cc2)cc1", "composite z-score": -0.366}, {"smiles": "CCCCN1CC=CC23O[C@@H]4/C=C\\CCC(C)OC(=O)C4[C@H]2C(=O)N(C(CO)C(C)C)[C@@H]3C1=O", "note": "(stereo partly drawn)", "composite z-score": 0.395}, {"smiles": "[N-]=[N+]=NCc1ccccc1C[C@]1(C(N)=O)N=C(c2ccc(OCCCO)cc2)O[C@H]1c1ccccc1", "composite z-score": 0.859}, {"smiles": "C=CCNC(=O)[C@H]1[C@@H]2C(=O)O[C@@H](c3ccccc3)[C@@H](c3ccccc3)N2[C@@H](c2ccc(O)cc2)[C@]12C(=O)Nc1ccc(C#CC3(O)CCCCCC3)cc12", "composite z-score": 0.354}, {"smiles": "NCCCCCNC(=O)[C@@H]1C[C@@H]2C(=O)NCC(=O)N2[C@@H]1c1cccc(OCCO)c1", "composite z-score": 0.712}]}, {"tested_on": "not listed separately", "test": "probe aEGFR binding to arrayed compounds – biochemical, biotinylated probe, 635/667 nm fluorescence, primary screen (AID 1097);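 also: probe is a biotinylated anti-EGFR antibody binding compounds printed on slides; score combines fluorescence near 667 nm and signal to noise of each spot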", "details": "small-molecule microarray, higher = more signal", "values": [{"smiles": "COc1cc2c(cc1OC)CN(C(=O)[C@@H]1[C@H]3C(=O)O[C@H](c4ccccc4)[C@H](c4ccccc4)N3[C@H](c3ccc(OCCO)cc3)[C@@]13C(=O)Nc1ccc(C#CC4(O)CCCCCC4)cc13)CC2", "composite z-score": -0.244}, {"smiles": "C=C(/C(=C/C[C@H](OC(C)=O)c1cccc(OCCO)c1)c1cnc2ccccc2c1)C(C)C", "composite z-score": 0.386}, {"smiles": "OCCCC1=CC(c2ccc(CN3CCCC3)cc2)N(Cc2sc3ccccc3c2Cl)CC1", "note": "(stereo not drawn)", "composite z-score": 0.148}, {"smiles": "CCOC(=O)C[C@H]1[C@H](OC(=O)c2ccccc2-c2ccccc2)[C@@H](NC(=O)C2CCCCC2)c2cc(OCCCO)ccc2N1C(=O)Cc1ccc(OC)cc1", "composite z-score": -0.139}, {"smiles": "CN1C(=O)C2C=CC(C(O)c3cccc4ccccc34)N(N3CCCCC3)C2C1=O", "note": "(stereo not drawn)", "composite z-score": 0.299}, {"smiles": "CC1=C([C@H](O)CCc2ccccc2)[C@H](CO)[C@@H]2C(=O)N(C)C(=O)[C@@H]2C1", "composite z-score": -0.154}, {"smiles": "O=C1O[C@@H](c2ccccc2)[C@@H](c2ccccc2)N2[C@@H](c3ccc(OCCO)cc3)[C@]3(C(=O)Nc4ccccc43)[C@@H](C(=O)O)[C@H]12", "composite z-score": 0.247}, {"smiles": "C=C(/C(=C/C[C@@H](OC(C)=O)c1cccc(OCCO)c1)c1cc(C(=O)OC)ccc1OC)C(C)C", "composite z-score": -0.0987}, {"smiles": "CCOC(=O)C[C@H]1[C@H](OC(=O)c2cc3ccccc3oc2=O)[C@@H](NC(=O)c2ccc(-c3ccccc3)cc2)c2cc(OCCCO)ccc2N1C(=O)c1ccc2ccccc2n1", "composite z-score": -0.0531}, {"smiles": "CC[C@H]1C2=C3C(CC[C@H]4C(OCc5ccc(F)cc5C(F)(F)F)OC[C@](C)([C@@H]34)N(C(=O)OC(C)(C)C)C2)C(COC)C1COC", "note": "(stereo partly drawn)", "composite z-score": -0.113}, {"smiles": "C=CCOC(=O)[C@H]1[C@@H]2C(=O)O[C@@H](c3ccccc3)[C@@H](c3ccccc3)N2[C@@H](c2ccc(OCCOC(=O)[C@H]3C[C@H]4C(=O)N[C@@H](CCCCNC(C)=O)C(=O)N4[C@H]3c3ccc(O)cc3)cc2)[C@]12C(=O)Nc1ccccc12", "composite z-score": -0.0509}, {"smiles": "[N-]=[N+]=Nc1ccccc1[C@@H]1OC(c2ccc(OCCCO)cc2)=N[C@]1(Cc1ccccc1)C(=O)NCC(O)CO", "note": "(stereo partly drawn)", "composite z-score": 0.206}, {"smiles": "COc1ccc(C(O)C2C=CC3C(=O)N(c4ccccc4)C(=O)C3N2Nc2ccc([N+](=O)[O-])cc2)cc1", "note": "(stereo not drawn)", "composite z-score": 0.239}, {"smiles": "O=C1OCC=C[C@H]2OC34C=CCN(Cn5nnc6ccccc65)C(=O)[C@H]3N(CCCO)C(=O)[C@@H]4[C@@H]12", "note": "(stereo partly drawn)", "composite z-score": -0.356}, {"smiles": "CCC[C@@H]1C[C@@]1(CCC)[C@@H](NC(=O)OCc1ccccc1)c1ccc(-c2ccccc2)cc1", "composite z-score": -0.186}, {"smiles": "CC(C)(C)OC(=O)CC[C@@]1(C(=O)NCc2ccccc2)N=C(c2ccc(OCCCO)cc2)O[C@@H]1c1ccccc1N=[N+]=[N-]", "composite z-score": 0.224}, {"smiles": "COCCCNC(=O)[C@]1(CCS(=O)(=O)c2ccccc2)N=C(c2ccc(OCCCO)cc2)O[C@@H]1c1ccccc1CN=[N+]=[N-]", "composite z-score": 0.455}, {"smiles": "C=C(COC)/C(=C/C[C@H](OC(=O)c1ccncc1)c1ccccc1OCCO)c1cnc2ccccc2c1", "composite z-score": 0.0024}, {"smiles": "O=C(NCC(F)(F)F)[C@@H]1c2ccccc2C(=O)N(Cc2cc(F)cc(C(F)(F)F)c2)[C@H]1c1ccc(CO)cc1", "composite z-score": -0.278}, {"smiles": "Cc1ccccc1C(O)C1C=CC2C(=O)N(C)C(=O)C2N1N(c1ccccc1)c1ccccc1", "note": "(stereo not drawn)", "composite z-score": 0.409}, {"smiles": "COCCOC(=O)N1C(=O)[C@@]2(c3cc(C#CC4=CCCCC4)ccc31)[C@H](C(N)=O)[C@H]1C(=O)O[C@H](c3ccccc3)[C@H](c3ccccc3)N1[C@@H]2c1ccccc1OCCO", "composite z-score": -0.0056}, {"smiles": "C[N+](C)(C)CCCCCCNC(=O)[C@H]1C[C@H]2C(=O)NCC(=O)N2[C@H]1c1ccc(O)cc1", "composite z-score": -0.12}, {"smiles": "O=C1OCC=C[C@H]2OC34C=CCN(Cc5ccccc5)C(=O)[C@H]3N(CCCCCCO)C(=O)[C@@H]4[C@@H]12", "note": "(stereo partly drawn)", "composite z-score": -0.159}, {"smiles": "COc1ccc(-c2nc(-c3ccccc3)c3c(c2C)CO[Si]3(C(C)C)C(C)C)cn1", "composite z-score": 0.0361}, {"smiles": "COCCOC(=O)N1C(=O)[C@@]2(c3cc(C#CC4(O)CCCCCC4)ccc31)[C@H](c1ccc(O)cc1)N1[C@H](c3ccccc3)[C@H](c3ccccc3)OC(=O)[C@H]1[C@@H]2C(=O)NC[C@H](O)c1ccccc1", "composite z-score": 0.22}, {"smiles": "[N-]=[N+]=NCc1ccccc1C[C@@]1(C(=O)NCc2ccccc2)N=C(c2ccc(OCCCO)cc2)O[C@@H]1c1ccccc1N=[N+]=[N-]", "composite z-score": -0.0831}, {"smiles": "[N-]=[N+]=NCc1ccccc1C[C@@]1(C(=O)N2CCOCC2)N=C(c2ccc(OCCCO)cc2)O[C@@H]1c1ccccc1", "composite z-score": 0.801}, {"smiles": "COc1ccc(NC(=O)O[C@H]2[C@H](OC(=O)Nc3ccccc3)[C@H](OC(=O)Nc3ccccc3)[C@@H](OC)O[C@@H]2CO)cc1", "composite z-score": 0.644}, {"smiles": "COCCOC(=O)N1C(=O)[C@@]2(c3ccccc31)[C@H](C(=O)N1CCN(c3ncccn3)CC1)[C@H]1C(=O)O[C@H](c3ccccc3)[C@H](c3ccccc3)N1[C@@H]2c1ccc(O)cc1", "composite z-score": -0.184}, {"smiles": "CCCCO[C@H]1C[C@H]2C(I)=C[C@@H]1C(=O)[C@]21CO1", "composite z-score": -0.19}, {"smiles": "COc1ccc(CN(C2=CC[C@@]3(C(N)=O)C(=O)C(Cl)=C(Cl)C(=O)[C@@]3(C#N)C2)S(=O)(=O)c2ccc(Br)cc2)cc1", "composite z-score": -0.111}, {"smiles": "CCCCN1CC=CC23O[C@@H]4/C=C\\CCC(C)OC(=O)C4[C@H]2C(=O)N(C(CO)C(C)C)[C@@H]3C1=O", "note": "(stereo partly drawn)", "composite z-score": -0.123}, {"smiles": "[N-]=[N+]=NCc1ccccc1C[C@]1(C(N)=O)N=C(c2ccc(OCCCO)cc2)O[C@H]1c1ccccc1", "composite z-score": -0.02}, {"smiles": "C=CCNC(=O)[C@H]1[C@@H]2C(=O)O[C@@H](c3ccccc3)[C@@H](c3ccccc3)N2[C@@H](c2ccc(O)cc2)[C@]12C(=O)Nc1ccc(C#CC3(O)CCCCCC3)cc12", "composite z-score": -0.0896}, {"smiles": "NCCCCCNC(=O)[C@@H]1C[C@@H]2C(=O)NCC(=O)N2[C@@H]1c1cccc(OCCO)c1", "composite z-score": -0.0158}]}]}
